Test results: PubChem BioAssay (NCI)
Where “and” joins values, the source holds several entries; their conditions need not be identical. Equal entries are not always repeated. About 83,000 compounds went through this panel and 20% of them were active in at least one assay; those are over-represented in the sample as a whole.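 Assay: single dose, 48 h. Readout: percent growth (0 = no net growth; negative = cell death). Active: <10.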 Calls of active or inactive are those of the source.

What follows are compounds tested on MDA-MB-468 breast (assay: NCI-60 one-dose screen, 48 h (100 = growth as untreated, 0 = no growth, -100 = all killed)). Conditions: 10 µM unless noted.
`C/C(=C\CCc1ccsc1)CC/C=C(\C)CCCN1CCSCC1` was tested, and the growth was 50.1% (inactive).
For `O=C(c1ccccc1)[C@@H](c1ccccc1)[C@]1(O)C(=O)Nc2ccccc21`, the growth was 102% (inactive).
With `O=C(OCC1CCCO1)c1ccc([N+](=O)[O-])cc1` (stereo unspecified) the growth was 88.9% (inactive).
For `Cc1oc2c(C(=O)N/N=C\c3ccc(O)cc3O)c[nH]c2c1C`, the growth was -11.8% (active).
With `Nc1cc(Br)cc2c1[nH]c(=O)c1ccccc12` the growth was -8.15% (active).
In the case of `O=C(NS(=O)(=O)c1ccccc1)n1cc(-c2ccncc2)c(-c2cc(O)cc(Cl)c2)n1`, the growth is reported as 98.4% (inactive).
In the case of `CCOC(=O)c1c(CN2CCN(C)CC2)nc2ccc(Cl)cc2c1-c1ccccc1`, the growth is reported as 63.7% (inactive).
`Cc1ccc(NCCN(C)CC(C)O)c2c(=O)c3ccc(Cl)cc3sc12` (stereo unspecified) was tested, and the growth was -2.72% (active).
For `Cc1cc(C)c(C=O)c(C)c1`, the growth was 94.1% (inactive).
`O=C(NC1CCCCC1)C(c1cccs1)N(CCc1ccccc1)C(=O)c1ccco1` (stereo unspecified) was tested, and the growth was 94.1% (inactive).
`CNC(=O)NCC1OC(n2cnc3c(NC(=O)Nc4ccccc4)ncnc32)C2OC(C)(C)OC12` (stereo unspecified) was tested, and the growth was 101% (inactive).
In the case of `Fc1ccc(Nc2ccc3cc(OCCCN4CCOCC4)ccc3n2)cc1F`, the growth is reported as 52.8% (inactive).
For `CC(C)CCC[C@@H](C)[C@H]1CC[C@H]2[C@@H](Nc3ccc(O)cc3)CCC[C@]12C`, the growth was -13.8% (active).
In the case of `Cc1ccc(NC(=S)NNC(=S)Nc2ccc(C)cc2)cc1`, the growth is reported as 99.3% (inactive) and 34% (inactive).
For `CO[C@H]1C[C@@H]2CC[C@@H](C)[C@@](O)(O2)C(=O)C(=O)N2CCCC[C@H]2C(=O)O[C@H]([C@H](C)C[C@@H]2CC[C@@H](OP(C)(C)=O)[C@H](OC)C2)CC(=O)[C@H](C)/C=C(\C)[C@@H](O)[C@@H](OC)C(=O)[C@H](C)C[C@H](C)\C=C/C=C/C=C/1C`, the growth was 39.9% (inactive).
For `CCOc1cccc(/C=N/NC(=O)Cc2ccc(Nc3ccnc(C(F)(F)F)c3)cc2)c1O`, the growth was 1.86% (active).
With `O=C1COCCN1c1ccc(NCc2cn(C(=O)c3ccc(Cl)cc3)c3ccccc23)cc1` the growth was -66.6% (active).
With `O=c1[nH]c(N2CCOCC2)nc2scc(-c3ccccc3)c12` the growth was 86.2% (inactive).
`CCNC(=O)N1CCc2cc(OC)c(OCCc3ccc(OC)c(N)c3)cc2C1c1cc(C)c(C)cc1C` (stereo unspecified) was tested, and the growth was 42% (inactive).
In the case of `COC(=O)[C@]1(C)CCC[C@]2(C)[C@H]3C[C@H]4C(C(C)C)=C[C@]3(CC[C@H]21)[C@@H]1C(=O)N(CCC#N)C(=O)[C@@H]14`, the growth is reported as 86.9% (inactive).
`Cc1nn(-c2nc(-c3cc4ccccc4oc3=O)cs2)c(C)c1N=Nc1ccccc1` was tested, and the growth was 103% (inactive).
For `CCCNC(=O)Oc1ccc(/C(=C(/CC)Cc2ccccc2)c2ccc(OCCN(CC)CC)cc2)cc1`, the growth was 68.6% (inactive).
`COc1ccc2[nH]c(O)c(/C=c3/cc4c(c(-c5cc(OC)c(OC)c(OC)c5)n3)=Nc3ccccc3-4)c2c1` was tested, and the growth was 49.7% (inactive).
With `CN1C(=S)N(C)C2C1NN=C1SC(c3ccccc3)=CC(=O)N12` (stereo unspecified) the growth was 62.9% (inactive).
With `O=C(CCN1C(=O)/C(=C/c2ccccc2F)SC1=S)N1CCOCC1` the growth was 24.7% (inactive).
With `Cc1ccc(C(CN(C)C)C(=O)c2ccccc2)cc1` (stereo unspecified) the growth was 4.73% (active).
`COc1ccc(-c2nnc3c4[nH]cnc4ncn23)c(OC)c1` was tested, and the growth was -16.2% (active).
`Nc1n[nH]c2cc(F)c([C@@H]3Nc4ccc5[nH]ncc5c4[C@H]4C5CCC(C5)[C@@H]34)cc12` (stereo partly specified) was tested, and the growth was -11.7% (active).
With `COc1cccc(NC(=O)Nc2ccc(Oc3ncnc4[nH]c(C)c(C)c34)cc2)c1` the growth was 125% (inactive).
`COc1ccc2c(c1)[n+](=O)c(/C=C/C(=O)c1cc(OC)c(OC)c(OC)c1)c(C)n2[O-]` was tested, and the growth was 24.9% (inactive).
For `Cc1ccc(NC(=S)NNC(=S)NNc2ccccc2)cc1C`, the growth was 99.6% (inactive).
For `C/C=C(/C)C(=O)OC1C=C(CO)C(=O)C(OC(=O)C2(C)OC2C)C1C(C)C` (stereo unspecified), the growth was -66.8% (active).
`COc1ccc(N2CCN(C(=O)c3sc4nc(C)c(Br)c(C)c4c3N)CC2)cc1` was tested, and the growth was 109% (inactive).
With `N=C(N)c1ccc(-c2ccc(-c3ccc(Cl)cc3Cl)s2)nc1` the growth was -13.7% (active).
With `Nc1c(C(=O)Nc2ccc(Cl)cc2)cc(-c2nc3ccccc3s2)c(=O)n1NS(=O)(=O)c1ccc(Cl)cc1` the growth was 110% (inactive).
In the case of `COc1cccc(C2C3=C(COC3=O)N(CCO)c3cc4c(cc32)OCCO4)c1` (stereo unspecified), the growth is reported as -52.9% (active).
